# Test results: PubChem BioAssay (NCATS)
# Unmarked numbers belong to inactive results. Records with an inconclusive call do not appear. A call without a number means that no potency is given here. Activity calls are given as the source filed them. Unless noted, calls follow the shape of the dose curve; as a rule, active = well fitted curve in the direction sought with a large enough effect; inconclusive = small, poorly fitted or top-dose-only effect, or another doubt; inactive = no such curve, though single readings can be large; an effect the other way counts as inactive or inconclusive.
# Columns and labels:
# [1] = molecular target: Luciferin 4-monooxygenase (Photinus pyralis) (UniProt P08659); experiment: Biochemical firefly luciferase enzyme assay for NPC (AID 624030); also: nearly all actives have a fitted effect of over 70% in size; also: potency is read from the fitted curve at half-maximal effect
# Luciferin 4-monooxygenase (Photinus pyralis), sequence (P08659 whole entry, looked up): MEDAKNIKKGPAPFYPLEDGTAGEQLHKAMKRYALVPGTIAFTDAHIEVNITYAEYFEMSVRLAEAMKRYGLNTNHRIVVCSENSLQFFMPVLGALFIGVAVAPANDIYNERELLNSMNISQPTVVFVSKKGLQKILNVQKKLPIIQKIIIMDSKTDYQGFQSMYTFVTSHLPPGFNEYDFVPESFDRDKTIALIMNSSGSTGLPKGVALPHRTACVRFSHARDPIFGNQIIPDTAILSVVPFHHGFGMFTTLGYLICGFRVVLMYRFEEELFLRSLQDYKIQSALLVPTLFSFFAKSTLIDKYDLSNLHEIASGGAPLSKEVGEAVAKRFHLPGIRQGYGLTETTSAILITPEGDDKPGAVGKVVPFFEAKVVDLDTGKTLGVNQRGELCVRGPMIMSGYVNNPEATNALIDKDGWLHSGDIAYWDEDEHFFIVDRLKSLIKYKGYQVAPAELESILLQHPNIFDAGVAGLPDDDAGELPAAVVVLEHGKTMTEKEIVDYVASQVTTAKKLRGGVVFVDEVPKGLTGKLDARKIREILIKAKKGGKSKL
# In short: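 Direct inhibition of firefly luciferase enzyme (10 nM final, 50 mM Tris Acetate) assessed by luminescence within 5 minutes. Percent activity scaled between DMSO and PTC124 positive control, with concentration-effect curves classified by fit quality and response.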
# [2] = molecular target: Thyroid hormone receptor beta (Homo sapiens) (UniProt P10828); experiment: qHTS assay for small molecule antagonists of thyroid hormone receptor beta signaling (AID 588547; active = well fitted inhibition curve with a large enough effect in the signal ratio, with a control signal flat, not every such curve was filed as active; the % refers to the signal ratio; also: potency is read from the fitted curve at half-maximal effect;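 as to activity change % (negative = inhibition): cells stimulated with 0.4 nM T3 agonist during compound exposure; series mostly up to about 77 µM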); settings: TR-UAS-bla HEK293, beta-lactamase ratio, antagonist mode, 18 h
# Thyroid hormone receptor beta (Homo sapiens), sequence (P10828 whole entry, looked up): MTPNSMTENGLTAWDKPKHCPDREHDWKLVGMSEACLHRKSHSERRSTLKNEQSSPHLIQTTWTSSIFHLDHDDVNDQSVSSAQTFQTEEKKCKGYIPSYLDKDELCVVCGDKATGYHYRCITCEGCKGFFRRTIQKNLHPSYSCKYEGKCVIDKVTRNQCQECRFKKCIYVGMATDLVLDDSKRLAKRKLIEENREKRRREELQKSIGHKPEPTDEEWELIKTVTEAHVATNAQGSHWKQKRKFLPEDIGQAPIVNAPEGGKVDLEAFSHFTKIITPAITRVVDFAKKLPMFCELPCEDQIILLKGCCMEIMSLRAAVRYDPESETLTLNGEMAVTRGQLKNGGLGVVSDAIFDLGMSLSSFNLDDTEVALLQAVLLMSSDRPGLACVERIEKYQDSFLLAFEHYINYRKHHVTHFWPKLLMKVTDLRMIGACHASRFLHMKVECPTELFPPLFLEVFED
# In short: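 Inhibition of T3-driven (0.4nM final) beta-lactamase reporter activity was measured over 0.59 nM to 92 uM compound after 18 h at 37 C. The cells were GripTite HEK293 TR-UAS-bla in charcoal/dextran-stripped serum, with CCF4 ratio read-out and IC50 from Hill fits.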
# [3] = molecular target: Voltage-gated inwardly rectifying potassium channel KCNH2 (Homo sapiens) (UniProt Q12809); experiment: qHTS Assay for Small Molecule Inhibitors of the Human hERG Channel Activity (AID 588834);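 also: top concentration of the series differs between compounds; lower thallium flux fluorescence means stronger hERG block; nearly all actives have a fitted effect of over 50% in size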
# Voltage-gated inwardly rectifying potassium channel KCNH2 (Homo sapiens), sequence (Q12809 whole entry, looked up): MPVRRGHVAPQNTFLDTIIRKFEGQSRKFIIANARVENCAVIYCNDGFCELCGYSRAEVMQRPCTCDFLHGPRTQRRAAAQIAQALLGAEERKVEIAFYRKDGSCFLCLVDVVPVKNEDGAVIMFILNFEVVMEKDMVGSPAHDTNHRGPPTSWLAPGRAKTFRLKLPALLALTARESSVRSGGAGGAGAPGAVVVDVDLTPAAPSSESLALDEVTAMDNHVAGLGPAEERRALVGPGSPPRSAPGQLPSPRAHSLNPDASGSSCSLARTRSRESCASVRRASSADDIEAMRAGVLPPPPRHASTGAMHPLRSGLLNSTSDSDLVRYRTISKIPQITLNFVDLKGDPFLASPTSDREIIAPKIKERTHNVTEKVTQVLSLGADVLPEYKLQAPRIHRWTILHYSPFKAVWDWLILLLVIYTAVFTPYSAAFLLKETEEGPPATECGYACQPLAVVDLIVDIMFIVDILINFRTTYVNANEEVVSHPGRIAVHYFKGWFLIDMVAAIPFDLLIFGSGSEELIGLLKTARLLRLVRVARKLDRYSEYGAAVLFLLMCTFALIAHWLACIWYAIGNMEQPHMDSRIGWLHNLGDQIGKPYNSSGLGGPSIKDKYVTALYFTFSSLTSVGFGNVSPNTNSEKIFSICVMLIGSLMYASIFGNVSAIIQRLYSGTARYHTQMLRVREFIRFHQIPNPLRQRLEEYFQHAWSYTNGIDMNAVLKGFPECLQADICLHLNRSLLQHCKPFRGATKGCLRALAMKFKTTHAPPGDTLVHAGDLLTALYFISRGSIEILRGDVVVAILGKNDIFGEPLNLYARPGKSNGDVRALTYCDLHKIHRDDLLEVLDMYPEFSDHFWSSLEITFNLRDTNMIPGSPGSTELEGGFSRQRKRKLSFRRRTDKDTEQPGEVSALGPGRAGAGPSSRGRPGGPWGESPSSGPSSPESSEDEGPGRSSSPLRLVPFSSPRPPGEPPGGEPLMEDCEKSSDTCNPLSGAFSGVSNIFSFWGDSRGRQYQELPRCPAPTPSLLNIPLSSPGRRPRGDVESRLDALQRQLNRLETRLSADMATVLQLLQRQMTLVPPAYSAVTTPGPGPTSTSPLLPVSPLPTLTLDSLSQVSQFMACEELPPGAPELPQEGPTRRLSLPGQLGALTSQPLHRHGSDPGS
# In short: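 U2OS cells transduced with hERG via BacMam (MOI ~100), plated 2000/well, loaded with FluxOR thallium dye, compound ~10 min, then stimulation buffer; fluorescence decrease read kinetically; AC50 from Hill fits.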
# [4] = S16 Schwann cell viability assay (CellTiter-Glo assay) (AID 624031);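 also: cellular ATP luminescence as a viability measure; series mostly up to about 58 µM; nearly all actives have a fitted effect of over 70% in size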
# In short: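 Native S16 rat Schwann cells in DMEM/10% FBS without phenol red were incubated overnight, then exposed to compounds for 24 h at 37 °C/5% CO2. Viability was read as ATP luminescence (CellTiter-Glo), normalized to no-cell wells and DMSO (0%).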
# [5] = S16 Schwann cell PMP22 intronic element firefly luciferase assay (AID 624032); also: nearly all actives have a fitted effect of over 30% in size; also: potency is read from the fitted curve at half-maximal effect
# In short: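 Luciferase reporter of PMP22 intronic-element expression in stably transfected S16 rat Schwann cells, read by ONE-Glo luminescence after 24 h compound exposure at 37 C. Activity scaled between DMSO (0%) and positive-control PTC124; concentration-effect curves quality-classified.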
# [6] = S16 Schwann cell PMP22 intronic element beta-lactamase assay (AID 624044; calls by dose curve; also: nearly all actives have a fitted effect of over 15% in size)
# In short: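 Rat S16 Schwann cells with beta-Lac driven by a PMP22 intronic element, compound-treated 24 h at 37 °C. LiveBLAzer FRET B/G read: 460 nm normalized to potassium clavulanate vs DMSO; 535 nm FRET as viability; concentration-effect curves classified.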
# [7] = molecular target: Glutaminase kidney isoform, mitochondrial (Homo sapiens) (UniProt O94925); experiment: qHTS for Inhibitors of Glutaminase (GLS): LOPAC Validation (AID 624146);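 also: glutamate product detected by oxidase and peroxidase coupled Amplex red fluorescence gain; series mostly up to about 46 µM; nearly all actives have a fitted effect of over 60% in size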
# Glutaminase kidney isoform, mitochondrial (Homo sapiens), sequence (O94925 whole entry, looked up, canonical isoform): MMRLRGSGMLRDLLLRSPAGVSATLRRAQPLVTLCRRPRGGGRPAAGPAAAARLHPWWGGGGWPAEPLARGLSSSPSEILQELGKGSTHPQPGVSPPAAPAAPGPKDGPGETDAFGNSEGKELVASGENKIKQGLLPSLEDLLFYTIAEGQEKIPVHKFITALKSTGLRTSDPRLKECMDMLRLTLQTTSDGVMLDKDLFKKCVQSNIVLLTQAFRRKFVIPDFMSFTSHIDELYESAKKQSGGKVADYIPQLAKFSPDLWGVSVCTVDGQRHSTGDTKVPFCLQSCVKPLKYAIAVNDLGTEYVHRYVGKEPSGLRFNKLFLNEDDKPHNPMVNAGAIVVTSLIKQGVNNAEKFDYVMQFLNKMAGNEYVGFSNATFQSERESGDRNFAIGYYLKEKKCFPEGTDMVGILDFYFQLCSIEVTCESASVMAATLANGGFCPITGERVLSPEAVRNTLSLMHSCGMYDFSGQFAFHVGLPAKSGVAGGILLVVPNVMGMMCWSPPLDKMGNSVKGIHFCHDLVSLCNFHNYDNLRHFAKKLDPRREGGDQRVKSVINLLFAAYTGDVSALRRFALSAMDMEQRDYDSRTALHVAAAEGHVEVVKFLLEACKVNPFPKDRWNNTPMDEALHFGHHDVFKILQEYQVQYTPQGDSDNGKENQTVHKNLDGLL
# In short: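 Coupled fluorescence readout: glutamate oxidase/HRP/Amplex Red detect glutamate formed by hKGA from L-glutamine (1 mM solution added). Buffer 45 mM KH2PO4 pH 8.2, 0.02% Tween-20; reads at t0 and 30 min RT.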
# [8] = molecular target: Glucagon-like peptide 1 receptor (Homo sapiens) (UniProt P43220); experiment: qHTS of GLP-1 Receptor Agonists: LOPAC Validation (AID 624148);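 also: luminescence from a luciferase reporter switched on by cAMP; higher luminescence signal means agonism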
# Glucagon-like peptide 1 receptor (Homo sapiens), sequence (P43220 whole entry, looked up): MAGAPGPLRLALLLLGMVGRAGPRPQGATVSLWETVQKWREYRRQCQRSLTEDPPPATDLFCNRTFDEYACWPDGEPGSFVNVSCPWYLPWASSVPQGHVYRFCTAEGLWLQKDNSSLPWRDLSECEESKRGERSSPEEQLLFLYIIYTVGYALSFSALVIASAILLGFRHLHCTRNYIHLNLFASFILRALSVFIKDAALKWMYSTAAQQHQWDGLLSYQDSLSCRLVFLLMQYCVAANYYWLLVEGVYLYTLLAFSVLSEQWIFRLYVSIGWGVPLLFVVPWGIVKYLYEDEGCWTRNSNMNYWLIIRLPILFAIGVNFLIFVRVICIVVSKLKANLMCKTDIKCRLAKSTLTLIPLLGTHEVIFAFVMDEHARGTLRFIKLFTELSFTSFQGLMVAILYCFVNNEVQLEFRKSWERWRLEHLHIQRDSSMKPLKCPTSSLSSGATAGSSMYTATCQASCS
# In short: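 Agonism scored as increased luciferase luminescence driven by cAMP in HEK293 clones carrying GLP-1R. Cells settled 12 hours, received compound for 4-6 hr at 37 deg C, 5% CO2, and were read after 12 min detection reagent at RT.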
# [9] = qHTS of Nrf2 Activators: LOPAC Validation (AID 624149)
# In short: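 Luminescence read-out of ARE-luciferase activation: AREc32_Fluc cells treated with compounds for 24 hr at 37 deg C, then lysed with Steady-Glo for 30 min at room temperature before reading.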
# [10] = HTS Assay for Allosteric Antagonists of the Human D2 Dopamine Receptor: Hit Validation in HTRF (AID 624455);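 also: stable D1 dopamine receptor cell line scored for blocking the D1 response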
# In short: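 First, antagonism was screened by calcium flux in a force-coupled, inducible Hek293 Trex D2 line challenged with EC80 dopamine. Hits then went into an HTRF assay in cells stably expressing D1, testing inhibition of the D1 response.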
compound,measurement,setting,value
O=P(O)(O)OC(CO)CO,Potency,[1],inactive
CCC(C)(C)OC(=O)N[C@@H](Cc1c[nH]c2ccccc12)C(=O)N[C@@H](CCSC)C(=O)N[C@@H](CC(=O)O)C(=O)N[C@@H](Cc1ccccc1)C(N)=O,Potency,[1],inactive
Cc1ccc(C2(O)CCN(CCCC(=O)c3ccc(F)cc3)CC2)cc1,Potency,[1],inactive
CCCC(=O)N1CCCN(c2nc(N)c3cc(OC)c(OC)cc3n2)CC1,Potency,[1],inactive
CC(CC(c1ccccc1)c1ccccc1)NC(C)(C)C (stereo not given),Potency,[1],inactive
CCCCCCCCCC(=O)O,activity change % (negative = inhibition),[2],17.7%
same,outcome,[3],inactive
same,Potency,[1],inactive
O=C(O)CC(O)(CC(=O)O)C(=O)O,outcome,[3],inactive
same,Potency,[1],inactive
CCC(C)C(C(=O)OCC[N+](C)(CC)CC)c1ccccc1 (stereo not given),Potency,[1],inactive
CCCCCCCCCCCCCCCCCC(=O)[O][Al],Potency,[1],inactive
CCCOc1ccc2nc(NC(=O)OC)sc2c1,outcome,[3],inactive
same,Potency,[4],inactive
same,Potency,[5],inactive
same,outcome,[6],inactive
O=C(O)c1cc2ccccc2c(Cc2c(O)c(C(=O)O)cc3ccccc23)c1O,Potency,[1],14.4 µM (active)
NNc1nnc(Cc2ccncc2)c2ccccc12,Potency,[1],5.1 µM (active)
O=C1C(c2[nH]c3ccc(S(=O)(=O)O)cc3c2O)=Nc2ccc(S(=O)(=O)O)cc21,Potency,[1],inactive
CS(=O)(=O)OCCCNCCCOS(C)(=O)=O,Potency,[1],inactive
N[C@@H](C(=O)N[C@H]1C(=O)N2C(C(=O)O)=C(Cl)CC[C@H]12)c1ccccc1,Potency,[1],inactive
CN(C)Cc1ccccc1,activity change % (negative = inhibition),[2],-0.727%
same,outcome,[3],inactive
same,Potency,[1],inactive
NCCCC(=O)O,outcome,[3],inactive
same,Potency,[4],inactive
same,Potency,[5],inactive
same,outcome,[6],inactive
same,outcome,[7],inactive
same,outcome,[8],inactive
same,outcome,[9],inactive
same,outcome,[10],inactive
C=Cc1ccccc1,outcome,[3],inactive
CC(=O)OC[C@H]1O[C@@H](O[C@H]2[C@H](O)[C@@H](OC(=O)c3ccccc3C(=O)O)[C@H](O)O[C@@H]2COC(C)=O)[C@H](O)[C@@H](OC(=O)c2ccccc2C(=O)O)[C@@H]1O,Potency,[1],inactive
CN=C(NC)NCc1ccccc1,Potency,[1],inactive
COC(C)=O,activity change % (negative = inhibition),[2],-1.11%
same,outcome,[3],inactive
same,Potency,[1],inactive
CC(=O)S[C@@H]1CC2=CC(=O)CC[C@]2(C)[C@H]2CC[C@@]3(C)[C@@H](CC[C@@]34CCC(=O)O4)[C@H]12,Potency,[2],28.2 µM (active)
CN1CC(O)c2cc(N=NC(N)=O)c(O)cc21 (stereo not given),Potency,[1],inactive
C[C@H]1C[C@@H]2[C@H]([C@@H](O)C[C@@]3(C)[C@H]2CC[C@]3(O)C(=O)COC(=O)CCC(=O)O)[C@@]2(C)C=CC(=O)C=C12,Potency,[1],inactive
CCCC1([C@H](O)C/C=C/[C@H]2[C@H](O)CC(=O)[C@@H]2CCCCCCC(=O)OC)CCC1,Potency,[1],inactive
OC(CN1CCCCC1)c1cc(-c2ccccc2)on1 (stereo not given),Potency,[1],inactive
C=CCNC1=C2C[C@@H](C)C[C@H](OC)[C@H](O)[C@@H](C)/C=C(\C)[C@H](OC(N)=O)[C@@H](OC)/C=C\C=C(/C)C(=O)NC(=CC1=O)C2=O,Potency,[5],0.0721 µM (active)
same,outcome,[6],inactive
CN[C@H]1CC[C@@H](c2ccc(Cl)c(Cl)c2)c2ccccc21,outcome,[6],inactive
same,outcome,[7],inactive
same,outcome,[8],inactive
same,outcome,[9],inactive
same,outcome,[10],inactive
